From publication PMC10668032, “Altered binding affinity of SIX1-Q177R correlates with enhanced WNT5A and WNT pathway effector expression in Wilms tumor” come the findings set out here.

Over roughly 33,000 sequences, “e-score” has its median near -0.05; the highest 2% begin near 0.38. This is one part of a sample in which the highest values are shown more often than they occur.

This experiment deals with T1, SIX1-Q177R homeodomain (human, UniProt Q15475 108-198, Q177R).
T1 sequence: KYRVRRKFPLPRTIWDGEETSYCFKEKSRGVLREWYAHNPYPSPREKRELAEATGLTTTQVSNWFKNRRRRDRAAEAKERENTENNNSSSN
Put plainly: universal protein binding microarray; Universal all-10-mer PBM (8x60K, AMADID 030236), 300 nM GST-tagged protein, Alexa Fluor 488 anti-GST; buffer, salt, pH and temperature not stated (as in Berger); high values mean tight binding. The settings on record: protein: ivt; tags: N-terminal GST; dsDNA, one strand shown. In outline: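 Binding of GST-tagged homeodomains is given as 8-mer E-scores from the Universal PBM Analysis Suite. The proteins were produced by in vitro transcription/translation, quantified by anti-GST western blot against a recombinant GST standard curve, and applied in duplicate at 300 nM final concentration to universal 'all 10-mer' protein binding microarrays (8×60K format).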
With ATCCACAC, the binding signal turned out to be 0.297 ± 0.0245 E-score.
AACCACAC: the binding signal is 0.281 ± 0.0163 E-score.
For the sequence CTAGTCAC, the binding signal stood at 0.19 ± 0.0126 E-score.
With GCCCCGCC, the binding signal is 0.175 ± 0.055 E-score.
As for AGTCGGGG, the binding signal came out at 0.158 ± 0.0158 E-score.
For the sequence ACCCCGGT, the binding signal came to 0.298 ± 0.00305 E-score.
Regarding ACACACAG, the binding signal was 0.269 ± 0.0266 E-score.
With GGTCACAC, the binding signal is 0.384 ± 0.0098 E-score.
As to AGTTTATC, the binding signal is 0.208 ± 0.0174 E-score.
For CGTGTTAA, the binding signal worked out at 0.391 ± 0.0262 E-score.
Consider ACCCTCCA, for which the binding signal is 0.175 ± 0.00491 E-score.
For GGGTATAA the value was 0.152 ± 0.0231 E-score; for CACTTAGG, 0.229 ± 0.00363 E-score; for TGTATACA, 0.283 ± 0.0331 E-score.
In the case of AACACCAG it was 0.4653 ± 0.00151 E-score.
Take ATTACACA: the binding signal stood at 0.291 ± 0.00197 E-score.
AACCGGGT: the binding signal was found to be 0.218 ± 0.0414 E-score.
Turning to TACCTACA, the binding signal was 0.3116 ± 0.00228 E-score.
For GAACCCCC the value was 0.244 ± 0.0572 E-score.
Regarding ACAACACT, the binding signal is 0.35 ± 0.00607 E-score.
In the case of CACACACG it was 0.248 ± 0.0453 E-score.
With ATTCACAC, the binding signal turned out to be 0.348 ± 0.0127 E-score.
Take CACCAACA: the binding signal is 0.377 ± 0.0268 E-score.
Regarding CCCCGTCG, the binding signal turned out to be 0.161 ± 0.0244 E-score.
As for ACACAGCG, the binding signal turned out to be 0.1958 ± 0.00148 E-score.
As for CATAGCAC, the binding signal came to 0.195 ± 0.00827 E-score.
As for GACACATA, the binding signal is 0.234 ± 0.0761 E-score.
Regarding ACACTTAG, the binding signal amounted to 0.355 ± 0.0376 E-score.
Consider GCGGGTAA, for which the binding signal came to 0.164 ± 0.019 E-score.
For the sequence GAATACCC, the binding signal came out at 0.159 ± 0.00629 E-score.
Regarding CCTTACAC, the binding signal was found to be 0.439 ± 0.0105 E-score.
For ATCCCTAG the value was 0.154 ± 0.00215 E-score; for CACCTCCA, 0.293 ± 0.0179 E-score; for GCACCTCA, 0.162 ± 0.0144 E-score.
For CTTAGGGA the value was 0.151 ± 0.0622 E-score; for AGAGACAC, 0.411 ± 0.00648 E-score; for CCCCCGAC, 0.272 ± 0.00679 E-score.
Take TCTCAACA: the binding signal was 0.219 ± 0.0267 E-score.
For AGCCACAC the value was 0.208 ± 0.0231 E-score; for GTAGAGTA, 0.2533 ± 0.000997 E-score.
In the case of CACGGATC, the binding signal was 0.279 ± 0.0122 E-score.
As to CGGTGTCC, the binding signal was 0.489 ± 0.00456 E-score.
For ACACCCGT the value was 0.4709 ± 0.00247 E-score; for GTGTAAGA, 0.411 ± 0.0296 E-score.
For AGTGTTAT the value was 0.395 ± 0.041 E-score; for GTAACATA, 0.196 ± 0.0373 E-score.
For GCACCATA the value was 0.174 ± 0.00986 E-score.
On to AGTGGTAG, for which the binding signal was found to be 0.157 ± 0.00503 E-score.
As for CACTTACC, the binding signal turned out to be 0.224 ± 0.032 E-score.
For the sequence CCGACACG, the binding signal was 0.418 ± 0.0317 E-score.
Take ATCGACAC: the binding signal turned out to be 0.436 ± 0.0239 E-score.
For CCTTATAA the value was 0.179 ± 0.0218 E-score.
For ACCCCTCT the value was 0.304 ± 0.0038 E-score; for GAACACTA, 0.356 ± 0.0123 E-score.
With CACTATAG, the binding signal was 0.192 ± 0.0146 E-score.
In the case of CTCTACAC it was 0.391 ± 0.0122 E-score; in that of CTTCTACA, 0.161 ± 0.0182 E-score.
For CCAGAACA, the binding signal was found to be 0.261 ± 0.00433 E-score.
In the case of CAAACACA it was 0.19 ± 0.0451 E-score; in that of GGGGTTCA, 0.256 ± 0.0435 E-score; in that of CTGGAGTC, 0.1843 ± 0.00156 E-score.
In the case of CCCTCTAC it was 0.205 ± 0.0116 E-score; in that of AGGTCGTG, 0.264 ± 0.0209 E-score.
For ACTGTACA, the binding signal was found to be 0.223 ± 0.00571 E-score.
Regarding ACACAGGT, the binding signal was found to be 0.252 ± 0.0297 E-score.
In the case of ACCCCGCC it was 0.271 ± 0.018 E-score.
As for CCCAATAC, the binding signal came to 0.17 ± 0.00354 E-score.
In the case of CACTCTTA, the binding signal amounted to 0.164 ± 0.0568 E-score.
For ACACGCAA, the binding signal is 0.3952 ± 0.00317 E-score.
On to CTGTGTAA, for which the binding signal was determined as 0.153 ± 0.011 E-score.
Turning to TACGTACA, the binding signal was 0.18 ± 0.0207 E-score.
With GTTGTACA, the binding signal turned out to be 0.223 ± 0.0201 E-score.
On to GAACACTC, for which the binding signal amounted to 0.374 ± 0.0139 E-score.
With AAGGGGTG, the binding signal is 0.227 ± 0.00304 E-score.
GTCACCGA: the binding signal came to 0.175 ± 0.0101 E-score.
As to AATGACCC, the binding signal came to 0.181 ± 0.0204 E-score.
For GGGGTGAC, the binding signal was 0.16 ± 0.0356 E-score.
Consider GGGGAGTA, for which the binding signal stood at 0.256 ± 0.0126 E-score.
Consider ACAAGGTG, for which the binding signal was 0.264 ± 0.0157 E-score.
For CCCGAGAC, the binding signal was found to be 0.204 ± 0.023 E-score.
On to ACCGAAGT, for which the binding signal amounted to 0.167 ± 0.0104 E-score.
Turning to AGTGTACC, the binding signal is 0.414 ± 0.00528 E-score.
In the case of TAGTGACA, the binding signal worked out at 0.211 ± 0.0357 E-score.
As for CGACACGC, the binding signal turned out to be 0.424 ± 0.0203 E-score.
In the case of CTACACCA it was 0.4741 ± 0.00151 E-score.
With CACTCGGA, the binding signal is 0.177 ± 0.0507 E-score.
For AACGTACA the value was 0.185 ± 0.0191 E-score; for CACCCCAC, 0.355 ± 0.0406 E-score.
ACCGGACA: the binding signal worked out at 0.245 ± 0.00259 E-score.
Turning to TACTGATA, the binding signal came to 0.192 ± 0.0304 E-score.
Consider CCTCACAC, for which the binding signal was found to be 0.279 ± 0.0153 E-score.
For the sequence GTGCGTGA, the binding signal amounted to 0.163 ± 0.0169 E-score.
For GTCACGAC the value was 0.164 ± 0.0297 E-score.
For CAGTGTAG, the binding signal stood at 0.4232 ± 0.00358 E-score.
Turning to AGACACCG, the binding signal was 0.468 ± 0.0126 E-score.
On to GAAGGACA, for which the binding signal is 0.176 ± 0.0303 E-score.
For the sequence CGCACACA, the binding signal was found to be 0.16 ± 0.0759 E-score.
On to ACACGGCT, for which the binding signal was 0.3983 ± 0.00124 E-score.
For ACACGTGA the value was 0.34 ± 0.0135 E-score; for CCGACCCC, 0.24 ± 0.0393 E-score.
For ACCGTGTC the value was 0.428 ± 0.0209 E-score; for GACACGGA, 0.418 ± 0.0309 E-score; for CGTAGGTA, 0.209 ± 0.00643 E-score.
CATGTGTC: the binding signal was found to be 0.19 ± 0.0338 E-score.
As to CACCCAAG, the binding signal came to 0.366 ± 0.00569 E-score.
For AACACCCC the value was 0.4753 ± 0.00361 E-score; for ATGCGACA, 0.198 ± 0.03 E-score; for ACACTGAC, 0.381 ± 0.0072 E-score.
As to AGTGTTGA, the binding signal is 0.318 ± 0.0168 E-score.
As to CCGTGCGA, the binding signal turned out to be 0.155 ± 0.0514 E-score.
